# PubChem BioAssay (NCATS)
# Records with an inconclusive call do not appear. Entries that show only a call come without a potency. Active and inactive are the calls of the source. Calls come from the whole dose curve; as a rule, active = well fitted cell-killing curve with a large enough effect; inconclusive = small, poorly fitted or top-dose-only effect; inactive = flat fitted curve, though single readings scatter.
# Experiment: Cell Viability - LYMP2-010 (AID 981);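 note: cells exposed to compound for 24 hours at 37 °C; nearly all actives have a fitted effect of over 55% in size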
# Settings: LYMP2-010 lymphoblastoid cell viability, qHTS; series mostly up to 92.2 µM
# Summary of the method: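 Human lymphoblastoid LYMP2-010 cells (2500/well) treated 24 h at 37 C in complete medium; viability read as intracellular ATP by CellTiter-Glo luminescence. AC50 from Hill fits of concentration-response data; tetraoctylammonium bromide positive control.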
# Potency is the fitted concentration of half-maximal effect.
row,Compound,Potency
1,Oc1ccc2cc(SSc3ccc4cc(O)ccc4c3)ccc2c1,39.8 µM (active)
2,Nc1ccc2cc3ccccc3cc2c1,inactive
3,CN(C)c1ccc(C2(c3ccc(N(C)C)cc3)OC(=O)c3cc(N(C)C)ccc32)cc1,inactive
4,Cc1cc(Nc2ccc(O)cc2)ccc1N,31.6 µM (active)
5,Cc1cc(O)c(C(C)(C)C)cc1Sc1cc(C(C)(C)C)c(O)cc1C,31.6 µM (active)
6,C=C(C)c1ccccc1,inactive
7,O=C1OC2(c3cc(Br)c(O)c(Br)c3Oc3c2cc(Br)c(O)c3Br)c2c(Cl)c(Cl)c(Cl)c(Cl)c21,inactive
8,C=CC(=O)OCCOCCOC(=O)C=C,15.8 µM (active)
9,O=C1OC(O)C(C(Cl)Cl)=C1Cl (configuration not stated),15.8 µM (active)
10,CNc1ccc(O)cc1,3.16 µM (active)
11,CC(=O)Nc1ccc(C(=O)CCl)cc1,3.98 µM (active)
12,CCC(C)Nc1ccc(NC(C)CC)cc1 (configuration not stated),3.16 µM (active)
13,O=C=Nc1ccc(Cc2ccc(N=C=O)cc2)cc1,inactive
14,c1ccc2c(c1)ccc1cc3c(ccc4ccccc43)cc12,inactive
15,c1ccc2c(c1)-c1cccc3c1c-2cc1ccccc13,inactive
16,O=[N+]([O-])c1cc([N+](=O)[O-])c2ccc(S(=O)(=O)O)cc2c1O,inactive
17,O=Cc1ccc(Cl)c(Cl)c1,inactive
